Shown are actives, neighbours in structure and some others; about 2.6% of the full set was active somewhere.
eIF4H FP inh: inhibitors of RNA binding by human eIF4H | Q15056 | eIF4H fluorescence polarization binding assay | inhibition, % at 35 µM | 0.94% of 290,000 active | AID 2012;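 note: calls also rest on retests at 20 µM and on dose response follow-up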
PABP1 MLLE inh: blocks PAM2 peptide binding to the PABP1 MLLE domain; 0.36% of 360,000 active; P11940; GST-MLLE / FITC-PAM2 fluorescence polarization; inhibition, % at 20 µM; AID 588489; in the data active = inhibition above about 35%, passing the limit was not always enough;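 note: plate controls were DMSO wells with GST-MLLE for no effect and wells lacking GST-MLLE protein for full effect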
PHOSPHO1 block: blocks human PHOSPHO1 phosphatase activity; 1.1% of 290,000 active; recombinant PHOSPHO1, absorbance phosphatase assay; Q8TCT1; inhibition, % at 13.3 µM; in the data active = inhibition above about 60%
Target sequence (Q8TCT1 whole entry, looked up): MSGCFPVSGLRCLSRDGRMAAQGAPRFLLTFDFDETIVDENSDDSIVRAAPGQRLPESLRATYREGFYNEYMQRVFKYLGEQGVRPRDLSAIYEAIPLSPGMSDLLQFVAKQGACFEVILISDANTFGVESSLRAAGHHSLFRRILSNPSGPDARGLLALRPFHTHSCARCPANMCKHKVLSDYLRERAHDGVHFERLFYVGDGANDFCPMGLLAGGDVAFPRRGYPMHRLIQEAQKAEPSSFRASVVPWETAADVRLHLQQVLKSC
PABP FP inh: blocks human PABP binding to poly(A) RNA; fluorescence polarization; 1% of 290,000 active; inhibition, % at 35 µM;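 note: calls also rest on retests at 20 µM and on dose response follow-up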
CRFBP-R2 block: blocks CRF-induced signaling of the CRF-BP/CRF-R2 complex; HEK293 CRF-R2/CRF-BP, CRF-induced calcium fluorescence; inhibition, % at 11.8 µM; 0.59% of 350,000 active; AID 588475;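 active = inhibition of the ligand-induced calcium signal above about 50% at the single tested concentration, limit read from the data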
An asterisk follows results filed as active. Unless noted, the rule behind the calls is not given here.

For O=C(CSc1nnc(-c2ccccc2)c(-c2ccccc2)n1)NCc1ccco1 the results were eIF4H FP inh 3.2, PABP1 MLLE inh 10.2, PHOSPHO1 block -0.9, PABP FP inh -0.1 and CRFBP-R2 block -0.5.
Screening CCc1cccc(CC)c1NC(=O)CSc1nnc(CCC(=O)O)c(=O)[nH]1 returned eIF4H FP inh -10.0, PABP1 MLLE inh 38.5*, PHOSPHO1 block 32.0, PABP FP inh -6.6 and CRFBP-R2 block 3.2.
COc1ccccc1-c1n[nH]c(=S)n1N was read as eIF4H FP inh 3.6, PABP1 MLLE inh -37.6, PHOSPHO1 block -6.8, PABP FP inh -5.5 and CRFBP-R2 block -12.7.
Screening Cc1nn2c(N)c(-c3ccccc3)cnc2c1-c1ccc(Cl)cc1 returned eIF4H FP inh -1.3, PABP1 MLLE inh -8.8, PHOSPHO1 block 33.0, PABP FP inh -3.1 and CRFBP-R2 block 54.4*.
For CCOC(=O)N1CCN(c2cc3[nH]c(=S)[nH]c3cc2F)CC1 the results were eIF4H FP inh 0.7, PABP1 MLLE inh 3.0, PHOSPHO1 block 57.4, PABP FP inh -8.4 and CRFBP-R2 block -0.4.
Screening COc1ccccc1CNC(=O)C(=O)NCC1CCCO1 (stereo not drawn) returned eIF4H FP inh active, PABP1 MLLE inh -8.6, PHOSPHO1 block -1.9, PABP FP inh 109.0* and CRFBP-R2 block 2.1.
CC(=O)c1c(N2CCCCC2)nc(=S)n(Cc2ccccc2)c1C was read as eIF4H FP inh 7.6, PABP1 MLLE inh 6.2, PHOSPHO1 block 41.9, PABP FP inh -2.5 and CRFBP-R2 block 107.7*.
For COc1ccc(CN2CC(=O)N3[C@H]4c5ccccc5OC[C@@H]4[C@H](c4ccccc4)[C@]3(C)C2=O)cc1 the results were PABP1 MLLE inh 43.2* and CRFBP-R2 block -15.9.
Screening COc1cc(C(=O)N2C[C@@H]3CCC[C@H]2C3)ccc1OC1CCN(C(C)=O)CC1 returned eIF4H FP inh 4.0, PABP1 MLLE inh 7.8, PHOSPHO1 block -19.7, PABP FP inh -7.1 and CRFBP-R2 block -4.3.
`Cc1ccc(NC(=S)c2ccc3ccccc3n2)c(C)c1` gave eIF4H FP inh -3.0, PABP1 MLLE inh 36.2*, PHOSPHO1 block -28.1, PABP FP inh 0.6 and CRFBP-R2 block 4.2.
`O=C(CN1CCN(S(=O)(=O)c2ccc(Cl)cc2)CC1)NC1CCCC1` gave eIF4H FP inh -2.1, PABP1 MLLE inh -12.1, PHOSPHO1 block 35.2, PABP FP inh -9.0 and CRFBP-R2 block 3.6.
For Fc1ccc(C2c3cccn3CCN2C(=S)Nc2cccc(F)c2)cc1 (stereo not drawn) the results were eIF4H FP inh 1.7, PABP1 MLLE inh -33.9, PHOSPHO1 block 28.5, PABP FP inh -14.2 and CRFBP-R2 block 53.0*.
For NC(=O)C1=C[C@H](c2ccc(C(F)(F)F)cc2)C[C@H](OCc2ccc(CO)cc2)O1 the results were eIF4H FP inh inconclusive, PABP1 MLLE inh 18.3, PHOSPHO1 block 17.7, PABP FP inh 5.6* and CRFBP-R2 block -5.5.
Cc1ccc(-c2ccnc(=S)[nH]2)cc1 was read as eIF4H FP inh -3.4, PABP1 MLLE inh 36.0, PHOSPHO1 block 89.9*, PABP FP inh 3.5 and CRFBP-R2 block 9.9.
O=C1CNC(=O)/C(=C/c2ccco2)N1 was read as eIF4H FP inh 105.7*, PABP1 MLLE inh 6.7, PHOSPHO1 block -0.1, PABP FP inh -7.1 and CRFBP-R2 block -2.6.
Screening CC(C)(C)C(=O)NC(Nc1cccc2cccnc12)C(Cl)(Cl)Cl (stereo not drawn) returned eIF4H FP inh -0.5, PABP1 MLLE inh -10.7, PHOSPHO1 block 75.6*, PABP FP inh 8.1 and CRFBP-R2 block -19.3.
For O=C(O)/C=C/c1ccc(O)c(O)c1 the results were eIF4H FP inh -11.0, PABP1 MLLE inh -1.3, PHOSPHO1 block -1.4, PABP FP inh -6.5 and CRFBP-R2 block 7.7.
CCn1c(C)nc2cc(C(=O)NN=Cc3ccc([N+](=O)[O-])cc3)ccc21 was read as PABP1 MLLE inh 0.2 and CRFBP-R2 block 72.9*.
CC1CCC2=NN(C(=O)c3ccco3)C(O)(C(F)(F)F)C2C1 (stereo not drawn) was read as eIF4H FP inh inconclusive, PABP1 MLLE inh -8.4, PHOSPHO1 block -4.9, PABP FP inh inconclusive and CRFBP-R2 block 67.3*.
For COc1ccc(NS(=O)(=O)c2ccc(N3CCOCC3)c(NC(=O)c3ccc(F)cc3)c2)cc1 the results were eIF4H FP inh -8.7, PABP1 MLLE inh 11.6, PHOSPHO1 block -1.3, PABP FP inh -1.8 and CRFBP-R2 block -19.1.
COc1cc(/C=C2\SC(c3ccc(C)cc3)=NC2=O)cc(OC)c1O was read as eIF4H FP inh -11.0, PABP1 MLLE inh -115.4, PHOSPHO1 block 17.4, PABP FP inh -6.1 and CRFBP-R2 block -10.7.
For CCOc1ccc2c(c1)/C(=C(\C(Cl)=C(Cl)Cl)[N+](=O)[O-])N2 the results were eIF4H FP inh 2.5, PABP1 MLLE inh -10.9, PHOSPHO1 block 9.4, PABP FP inh -3.9 and CRFBP-R2 block 1.7.
`O=c1cc(-c2ccc(O)cc2)oc2cc(O)c(C3OC(CO)C(O)C(O)C3O)c(O)c12` (stereo not drawn) gave eIF4H FP inh 66.9*, PABP1 MLLE inh 10.4, PHOSPHO1 block 43.7, PABP FP inh 20.9* and CRFBP-R2 block -8.7.
COc1cc(Cl)ccc1OC1(C)CCN(Cc2c(F)cccc2F)C1 (stereo not drawn) was read as PABP1 MLLE inh -3.0.
`Cn1c(O)c(C=Nc2ccc(N3CCOCC3)cc2)c(=O)n(C)c1=S` gave eIF4H FP inh inconclusive, PABP1 MLLE inh -63.5, PHOSPHO1 block -0.4, PABP FP inh 2.6 and CRFBP-R2 block -43.0.
For CN(C(=O)c1cccc(NC(=O)Cc2ccc(NC(=O)C3CCCN(C(=O)CCc4ccccc4)C3)cc2)c1)C1CCCCC1 (stereo not drawn) the results were PABP1 MLLE inh -8.2 and CRFBP-R2 block 67.3*.
Screening COC(=O)c1cc(C#N)c(N(C)Cc2ccccc2)nc1C returned eIF4H FP inh 9.3, PABP1 MLLE inh 5.6, PHOSPHO1 block -5.3, PABP FP inh -9.0 and CRFBP-R2 block 61.7*.
For COc1ccc(-c2cc3c(=O)n(CC(=O)Nc4ccc(Cl)cc4)nc(C)n3n2)cc1 the results were eIF4H FP inh 2.3, PABP1 MLLE inh 16.4, PHOSPHO1 block 12.7, PABP FP inh -1.0 and CRFBP-R2 block -11.4.
`Fc1ccc(F)c(C2=NNC(=NCC3CCCO3)SC2)c1` (stereo not drawn) gave eIF4H FP inh -12.9, PABP1 MLLE inh 64.2*, PHOSPHO1 block -33.9, PABP FP inh 0.8 and CRFBP-R2 block 8.4.
COc1ccc(-c2sc3ccccc3c2-c2ccc(OCCN3CCCCC3)cc2)cc1 was read as PABP1 MLLE inh -0.4 and CRFBP-R2 block 61.7*.
Screening COc1cc(CNC(=O)c2cc(-c3ccc(OC)cc3C)n[nH]2)cc(OC)c1 returned PABP1 MLLE inh -0.9.
Cc1ccc2cc(C#N)c(N3CCCN(C(=O)C4CCCO4)CC3)nc2c1C (stereo not drawn) was read as eIF4H FP inh 93.8*, PABP1 MLLE inh -4.2, PHOSPHO1 block 24.9, PABP FP inh 106.8* and CRFBP-R2 block 5.9.
c1csc(-c2ccc3nncn3c2)c1 was read as PABP1 MLLE inh -29.5.
For Nc1nc(N)nc(C2C=CCCC2)n1 (stereo not drawn) the results were PABP1 MLLE inh -11.6 and CRFBP-R2 block -7.6.
